Assay results published in the supplement of paper PMC6555819.

The sequences below were run on VDR:RXRa (NR concentration 270 nM, RXRa partner concentration 90 nM) (assay: PBM binding z-score (relative to random genomic background probes); higher = stronger binding; sequences stand for … in GC…GCGATTGACAGCGTAGAATGAAGG).
Procedure: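 Protein-binding microarray (Agilent 4x180K custom design, double-stranded 60-nt probes: 5' GC cap, 34-nt variable region, 24-nt constant primer region; full probe sequence given). Purified or IVT nuclear receptor:RXRα heterodimers (3:1 NR:RXRα, mostly 270:90 nM) or homodimers were incubated for 1 h in PBS with 2% milk and no ligand, then detected with Alexa488 antibodies. Fluorescence from o1-orientation probes (~5 replicates averaged) was converted to z-scores against 500 random hg19 background probes. Variable regions are seed direct-repeat (DR0–DR5) sites, all their single-nucleotide variants and half-site ablations.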
ATCTCTAGGTAACAAGTTCAGGGAAAGAGAGGAC showed a PBM binding z-score of 2.25. ATCTCTAGGTAACCAAGTTCAGTGAATGCCGAAC gave a PBM binding z-score of 4.23. Sequence GCTTTCGGGTCAAAGGTTATAGCATGAATAGAAT has a PBM binding z-score of 5.79. For TCTATTAGTTAAAGGGCAACCGACGAGTCCGTTT, the PBM binding z-score was 1.46. CGAACGAGGGCATGAGTTAATAGCAAATGCCGAT was tested, and the PBM binding z-score was 0.731. Sequence ATCTCTAGTTAACAAGTTCAGTGAAAGAGAGGAC has a PBM binding z-score of 2.52. TATACAGGGTCAAAGGCCAGTGTACGAATGTCGA was tested, and the PBM binding z-score was 4.84. For TCGAGTAGGTTAGTCGGGGCATTCACCCAACATA, the PBM binding z-score was 2.41. In the case of TAGCCTAGGTCATGCGGGCCAGTACAGTGTCGGC, the PBM binding z-score is reported as 2.83. TGTCAAAGTTCAACGGTAACGTAAGTATCCACAC was tested, and the PBM binding z-score was 4.79. Work on CAAACTAGGTCACCGGAAGGACAAAGTCCGCATG yielded a PBM binding z-score of 3.49. In the case of CCTGCTGGGCCATTCAGAGGTCATTGATCATATG, the PBM binding z-score is reported as 4.03. Sequence CCGACTAGGGCATAAGGTTACCATAAGCCAGCCC has a PBM binding z-score of 0.257. For TCATATAGGTAATACAGGTGTAAGTCGGCATCTA, the PBM binding z-score was 1.17. ACTCGGAGGACAAAGGTCAGAGTTACGCCAGTGA gave a PBM binding z-score of 3.42. Sequence TTACCAAGGTGAGCTGACGTCGTTGATCCAACTC has a PBM binding z-score of -0.477. GATACAGGGTCAAGGCCAGAGTCCGCGTATTGAT gave a PBM binding z-score of 4.32. Work on GCAGACAGGTGAAACGCAGGTAACTCATGGTGGC yielded a PBM binding z-score of -0.567. Work on TCATATAGGTAAAAGGTGGAAGTCGGTGTGGTAA yielded a PBM binding z-score of 1.11. In the case of AGTCAAAGTTCAGGACGAGGTAACGTACAGCACG, the PBM binding z-score is reported as 2.88. In the case of CGAACTAGGTCATCCAAGACAGTGAATACATTGA, the PBM binding z-score is reported as 2.57. With TCTAGTTGGTCACGGAGGTCACACAAGACGGGTA the PBM binding z-score was 5.67. Sequence AGAATGAGGTTCCCAAAGATCAGGGAAACGCTTG has a PBM binding z-score of -0.0526. Work on TCGTATAGGTAAATGCTAGGTGAAAGTCCGATCT yielded a PBM binding z-score of 0.443. For AGAATGAGGTTACTAAGATCAGGGAATTGCGGTC, the PBM binding z-score was 1.42. ATACGAAGGTGATCGTGAGGTCGTTGATACTAAC gave a PBM binding z-score of 3.09. With CATACAGGGTCAGCAAGGCCAGAGTAGGGACGGC the PBM binding z-score was 5.7. CCTAGCAGGCCAATCTGTGTCACTCAAGGCTTGA was tested, and the PBM binding z-score was -0.331. AGAACGAGGGCACGCTGAGTTTATAGCAGAGTAG was tested, and the PBM binding z-score was 3.94. In the case of GGAACGAGGGCAAAGTTGATAGAATCTGTCGACG, the PBM binding z-score is reported as 1.34. For GCTCGGAGGACAAGGTCTGAGCTTTGTCCGTAGA, the PBM binding z-score was -0.681. CCGACTGGGGTAAAGGTTACCATACTCAGTACGA gave a PBM binding z-score of 1.18. For CGTCCAAGGTCAAAGGTCAGTGACGAGATGACGG, the PBM binding z-score was 6.67. Sequence GCTGCTAGGTCTACTGATGGTCAGCTAAAGCTCG has a PBM binding z-score of -0.746. CGTCCAAGGTCAGCAGGTCAGTGTAAGCGACGTG gave a PBM binding z-score of 4.14. TAGCTTAGGTCATGGGCCAGTATACCACGCGAAC showed a PBM binding z-score of 2.15. With ACTAGCAGGCCAAGGGCCACTCAAGATTAGTCCG the PBM binding z-score was -0.798. In the case of ATATGTAGGTAAGCTGGGGTCATTCAGACTAGGC, the PBM binding z-score is reported as 5.49. CCTAGCAGGCCTATCTGGGTCACTCAAGGCTTGA was tested, and the PBM binding z-score was 0.253. In the case of TCTCGGAGGACACGAACGGTCAGAGCTCGACATC, the PBM binding z-score is reported as 0.073.
